15 compounds from PubChem BioAssay (NCATS) can be followed below.

Molecules are shown by their SMILES. Inconclusive results are not listed. Values without a mark were called inactive. The source made the active and inactive calls. The call rests on the fitted dose curve; in most records, active means well fitted cell-killing curve with a large enough effect; inconclusive means small, poorly fitted or top-dose-only effect; inactive means flat fitted curve, though single readings scatter.
Potency means the concentration at half of the fitted maximal effect.

A short description of the experiment: Cell Viability - LYMP1-002 - Assay at 40 hr (AID 994). Further: nearly all actives have a fitted effect of over 60% in size.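 On viability change, negative = cytotoxic: 0% = DMSO only and full inhibition = 92 µM tetraoctylammonium bromide.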 Conditions: LYMP1-002 lymphoblastoid cell viability; series mostly up to 92.2 µM; viability change, negative = cytotoxic: at the top concentration. An excerpt:
NIH Chemical Genomics Center [NCGC]
NIH Molecular Libraries Screening Centers Network [MLSCN]
National Institutes of Environmental Health Sciences [NIEHS]
National Toxicology Program [NTP]
We have developed a 1536-well cell-based assay for quantitative high throughput screening (qHTS) against a number of cell lines to determine in vitro cytotoxicity of small molecules. This particular assay uses a human lymphoblastoid cell line (LYMP1-002) purchased from Coriell Institute for Medical Research.
NCGC Assay Protocol Summary:
The CellTiter-Glo luminescent cell viability assay (Promega) is a homogeneous method to measure the number of viable cells in culture. The end point readout of this assay is based on quantitation of intracellular ATP, an indicator of metabolic activity, using the luciferase reaction. Luciferase catalyzes the oxidation of beetle Luciferin to oxyluciferin and light in the presence of ATP. The luminescent signal is proportional to amount of ATP present.
Using the CellTiter-Glo luminescent cell viability assay, the amount of cellular ATP was measured in the lymphoblastoid cell line with complete culture medium following compound treatment for 40 hours. The assay was performed in opaque white Kalypsys 1536-well plates. In the screen, tetraoctylammonium bromide was used as positive control. Library compounds were measured for their ability to cause acute toxicity in the cell line, as reflected by a decrease in intracellular ATP levels, in a concentration-dependent manner. […] AC50 values were determined from concentration-response data modeled with the standard Hill equation.
qHTS protocol for CellTiter Glo lymphoblastoid cellular assay
[Step] [Parameter] [Value] [Description]
1. Reagent; 5 uL; 2500 lymphoblastoid cells/well
2. Time; 5 hr; 37 C incubation
4. Controls; 23 nL; Tetraoctylammonium bromide 6.4pM to 92 uM
5. Time; 40 hr; 37 C incubation
6. Reagent; 5 uL; CellTiter Glo reagent
7. Time; 30 min; Room Temperature
8. Detection; Luminescence; Viewlux plate reader
Keywords: cell viability, cytotoxicity, lymphoblastoid cell line, luminescence, NTPHTS, NTPHTS_NCGC, NIEHS, DSSTox, MLSMR, MLSCN, NIH Roadmap, qHTS, NCGC
Regarding `Cc1ncc([N+](=O)[O-])n1CCO`, the “viability change, negative = cytotoxic” value is -4.12%.

With `O=C(O)c1cc(=O)[nH]c(=O)[nH]1`, the “viability change, negative = cytotoxic” value was -5.64%.

For `CCc1cc(C(N)=S)ccn1`, the “viability change, negative = cytotoxic” value is -5.99%.

Consider `Cc1noc(NS(=O)(=O)c2ccc(N)cc2)c1C`, for which the “viability change, negative = cytotoxic” value was -1.79%.

For `NNC(=O)c1ccncc1`, the “viability change, negative = cytotoxic” value was -3.73%.

Turning to `CC1=NN(c2ccccc2)C(=O)C1`, the “viability change, negative = cytotoxic” value was -12.4%.

For the compound `C[C@]12C=CC(=O)C=C1CC[C@@H]1[C@@H]2C(=O)C[C@@]2(C)[C@H]1CC[C@]2(O)C(=O)CO`, the “viability change, negative = cytotoxic” value is -3.64%.

Consider `Cc1nnc(NS(=O)(=O)c2ccc(N)cc2)s1`, for which the “viability change, negative = cytotoxic” value was -2.95%.

For `COc1ccc2cc3[n+](cc2c1OC)CCc1cc2c(cc1-3)OCO2`, the “viability change, negative = cytotoxic” value was -29.4%.

Take `Cc1ccnc2c1NC(=O)c1cccnc1N2C1CC1`: the “viability change, negative = cytotoxic” value is -12.4%.

For `CN(C)c1ccc(C(=C2C=CC(=[N+](C)C)C=C2)c2ccc(N(C)C)cc2)cc1`, the Potency was 3.98 µM (active).

`Cc1cc(NS(=O)(=O)c2ccc(N)cc2)no1`: the “viability change, negative = cytotoxic” value was 6.75%.

With `NC(N)=NC(N)=NCCc1ccccc1`, the “viability change, negative = cytotoxic” value is -20.9%.

For `O=C(N[C@H](CO)[C@H](O)c1ccc([N+](=O)[O-])cc1)C(Cl)Cl`, the “viability change, negative = cytotoxic” value is -8.59%.

`N=C(N)c1ccc(OCCCCCOc2ccc(C(=N)N)cc2)cc1`: the Potency was 50.1 µM (active).
